The values that follow come from PubChem BioAssay (EPA / NIEHS).

Conditions in all cases: mRNA level, 48 h; actives raise or lower the signal
Read-out in test [1]: Cytochrome P450 7A1 (Homo sapiens) (UniProt P22680)
Nature of the test: LTEA_HepaRG_CYP7A1: Life Technologies and Expression Analysis (LTEA) Assay for Cytochrome P450 7A1 (CYP7A1) using HepaRG (AID 2283496). In a few lines: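 HepaRG cells plated 48 h, then switched to serum-free induction medium and exposed in duplicate for 48 h to 8-point half-log series from 100 uM in 0.5% DMSO. CYP7A1 mRNA by qRT-PCR (TaqMan), normalized to ACTB/GAPDH/POLR2A; bidirectional fit versus DMSO.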

Read-out in test [2]: Glutathione S-Transferase (GSTA2), GSTA2 (gene 2939)
In words: LTEA_HepaRG_GSTA2: Life Technologies and Expression Analysis (LTEA) Assay for Glutathione S-Transferase (GSTA2) using HepaRG (AID 2283497). In a few lines: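 HepaRG, 48 h dosing, 8-pt half-log CRC from 100 uM, 0.5% DMSO vehicle, n=2; RNA → Fluidigm TaqMan qRT-PCR; GSTA2 vs ACTB/GAPDH/POLR2A; gain/loss fit vs DMSO.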

Read-out in test [3]: Glutamate-cysteine ligase catalytic (GCLC), GCLC (gene 2729)
In words: LTEA_HepaRG_GCLC: Life Technologies and Expression Analysis (LTEA) Assay for Glutamate-cysteine ligase catalytic (GCLC) using HepaRG (AID 2283498). In short, it runs like this:
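Read-out is GCLC transcript level by Fluidigm-based TaqMan qRT-PCR, normalized to three housekeeping genes and fitted in both directions relative to 0.5% DMSO. Human HepaRG cells received chemicals for 48 h, up to 100 uM.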

Read-out in test [4]: growth arrest and DNA damage 45 (GADD45G), GADD45G (gene 10912)
Nature of the test: LTEA_HepaRG_GADD45G: Life Technologies and Expression Analysis (LTEA) Assay for growth arrest and DNA damage 45 (GADD45G) using HepaRG (AID 2283499). In a few lines:
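Gain or loss of GADD45G mRNA, quantified by TaqMan qRT-PCR against three housekeeping genes, is fitted in both directions relative to 0.5% DMSO. Human HepaRG cultures receive test chemical for 48 h at up to 100 uM.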

Read-out in test [5]: Glutamate-cysteine ligase regulatory (GCLM), GCLM (gene 2730)
In words: LTEA_HepaRG_GCLM: Life Technologies and Expression Analysis (LTEA) Assay for Glutamate-cysteine ligase regulatory (GCLM) using HepaRG (AID 2283500). In short, it runs like this:
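Differentiated HepaRG cells exposed 48 h in serum-free induction medium to eight half-log concentrations up to 100 uM (0.5% DMSO). GCLM mRNA by TaqMan qRT-PCR, normalized to ACTB, GAPDH and POLR2A; bidirectional fit versus DMSO.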

Read-out in test [6]: Glutathione S-transferase M3 (GSTM3), GSTM3 (gene 2947)
In words: LTEA_HepaRG_GSTM3: Life Technologies and Expression Analysis (LTEA) Assay for Glutathione S-transferase M3 (GSTM3) using HepaRG (AID 2283501). In a few lines:
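HepaRG, plated 48 h, then serum-free induction medium; test chemical 48 h, duplicate; 100 uM top, half-log x8, 0.5% DMSO. Read-out: GSTM3 mRNA (TaqMan qRT-PCR, Fluidigm array). Bidirectional fit vs DMSO.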

Read-out in test [7]: Hypoxia-inducible factor 1-alpha (Homo sapiens) (UniProt Q16665)
Nature of the test: LTEA_HepaRG_HIF1A: Life Technologies and Expression Analysis (LTEA) Assay for Hypoxia-inducible factor 1 (HIF1A) Trancription factor using HepaRG (AID 2283503). In a few lines:
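Differentiated HepaRG cells in serum-free induction medium exposed 48 h, in duplicate, to 8-point half-log series from 100 uM in 0.5% DMSO. HIF1A mRNA measured by TaqMan qRT-PCR, normalized to ACTB/GAPDH/POLR2A, fitted bidirectionally versus DMSO.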

Read-out in test [8]: 3-Hydroxy-3-Methylglutaryl-CoA Synthase 2 (HMGCS2), HMGCS2 (gene 3158)
In words: LTEA_HepaRG_HMGCS2: Life Technologies and Expression Analysis (LTEA) Assay for 3-Hydroxy-3-Methylglutaryl-CoA Synthase 2 (HMGCS2) using HepaRG (AID 2283504). In short, it runs like this: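 HepaRG, plated 48 h then switched to serum-free induction media; cmpd 8-pt, max 100 uM, 1/2-log, 0.5% DMSO, n=2, 48 h. HMGCS2 mRNA by Fluidigm TaqMan qRT-PCR, ACTB/GAPDH/POLR2A norm; bidirectional fit vs DMSO.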

Read-out in a further test: HGF (gene 3082)
In words: LTEA_HepaRG_HGF: Life Technologies and Expression Analysis (LTEA) Assay for Hepatocyte Growth Facto (HGF) using HepaRG (AID 2283505). In short, it runs like this:
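Read-out is HGF transcript level by qRT-PCR, normalized to three housekeeping genes, fitted bidirectionally against 0.5% DMSO vehicle. Human HepaRG cells received test chemicals for 48 h at up to 100 uM.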

Read-out in test [9]: Heat shock 70 kDa protein 1 (HSPA1A), gene 3303
In words: LTEA_HepaRG_HSPA1A: Life Technologies and Expression Analysis (LTEA) Assay for Heat shock 70 kDa protein 1 (HSPA1A) using HepaRG (AID 2283502). In a few lines: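 Human HepaRG cells in serum-free induction medium were exposed in duplicate for 48 h to 8 half-log concentrations, highest 100 uM, in 0.5% DMSO. HSPA1A mRNA read by TaqMan qRT-PCR, normalized to ACTB, GAPDH, POLR2A, fitted bidirectionally against DMSO.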

Activity calls are given as the source filed them. How the source made its calls: active means hit-call score of the fitted dose curve at least 0.9, where 1 is the maximum; inactive means score below 0.9.

Hypoxia-inducible factor 1-alpha (Homo sapiens), sequence (Q16665 whole entry, looked up): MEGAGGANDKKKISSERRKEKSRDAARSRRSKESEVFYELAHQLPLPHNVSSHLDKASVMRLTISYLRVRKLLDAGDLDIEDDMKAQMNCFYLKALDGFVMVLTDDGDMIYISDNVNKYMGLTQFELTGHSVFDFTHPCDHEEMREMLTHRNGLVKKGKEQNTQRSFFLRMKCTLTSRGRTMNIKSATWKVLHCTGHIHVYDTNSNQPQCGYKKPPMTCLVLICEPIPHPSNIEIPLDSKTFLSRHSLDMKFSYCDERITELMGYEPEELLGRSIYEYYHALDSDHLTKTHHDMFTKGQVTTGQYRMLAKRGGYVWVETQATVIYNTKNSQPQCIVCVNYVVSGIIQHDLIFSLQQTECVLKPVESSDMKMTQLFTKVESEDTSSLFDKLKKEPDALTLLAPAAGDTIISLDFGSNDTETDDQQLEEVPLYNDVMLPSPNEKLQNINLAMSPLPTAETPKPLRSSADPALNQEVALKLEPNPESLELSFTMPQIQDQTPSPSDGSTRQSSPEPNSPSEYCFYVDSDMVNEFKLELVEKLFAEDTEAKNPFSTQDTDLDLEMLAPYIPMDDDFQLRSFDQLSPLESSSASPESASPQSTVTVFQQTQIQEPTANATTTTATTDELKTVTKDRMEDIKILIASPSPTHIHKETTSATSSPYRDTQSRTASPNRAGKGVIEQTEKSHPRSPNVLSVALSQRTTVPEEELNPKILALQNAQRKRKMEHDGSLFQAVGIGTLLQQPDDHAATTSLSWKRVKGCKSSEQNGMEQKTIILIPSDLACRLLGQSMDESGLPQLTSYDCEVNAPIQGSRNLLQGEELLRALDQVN

Take `N#Cc1c[nH]cc1-c1cccc2c1OC(F)(F)O2`: the AC50 (commonly the midpoint of the concentration-response curve, whichever way the signal moves) in test [1] is 69.9 µM (active); in [2], 85.6 µM (active); in test [5] it was 93.2 µM (active); in [6], 50 µM (active); in test [7] it was 83.4 µM (active); in [8], 79.3 µM (active). For the same compound, the outcome (in test [3]; in test [4]; with HGF (gene 3082)) was inactive.

On to `O=C(Nc1ccccc1-c1ccc(Cl)cc1)c1cccnc1Cl`, for which the AC50 in test [1] was 17 µM (active); in test [8], 52.5 µM (active). In addition, the call in test [2], in test [3], in [4], in test [5], in test [6] and in test [7] was inactive.

Consider `CC(C)C1(C)N=C(c2ncccc2C(=O)O)NC1=O` (stereo unspecified), for which the result in test [1], in test [2], in [3], in test [4], in test [5] and in test [6] was inactive. Besides, the compound was called inactive in [7] and in test [8].

With `OC(c1ccc(Cl)cc1)(c1ccc(Cl)cc1)C(Cl)(Cl)Cl`, the AC50 is 75.9 µM (active) in test [1]; 77.3 µM (active) in [2]; 87.7 µM (active) in test [4]; 81.2 µM (active) in [6]; 80.1 µM (active) in test [8]. Further, the compound was classed as inactive (in test [3]; in [5]; in test [7]; with HGF (gene 3082)).

Regarding `CCCN(CC)CC1COC2(CCC(C(C)(C)C)CC2)O1` (stereo unspecified), the call in test [1], in test [2], in [3], in [5], in test [6] and in [7] was inactive. Besides, the compound was called inactive (in [8]; with HGF (gene 3082)).

As to `CCN(CC)C(=O)C(C)Oc1cccc2ccccc12` (stereo unspecified), the AC50 is 35.5 µM (active) in test [1] and 76.9 µM (active) in test [8]. The outcome in test [2], in test [4], in test [5], in [6], in test [9] and in test [7] was inactive.

As for `Cc1cc(C)nc(Nc2ccccc2)n1`, in test [1], the AC50 is 3.4 µM (active). Further, the result in [2], in test [3], in test [4], in test [5], in test [6] and in test [7] was inactive. The compound was classed as inactive in test [8].

Turning to `CC(C)=CC1C(C(=O)OCc2coc(Cc3ccccc3)c2)C1(C)C` (stereo unspecified), the compound was classed as inactive in test [1], in test [2], in [3], in test [4], in test [5] and in test [6]. In addition, the call (in test [7]; in test [8]; in the test with HGF (gene 3082)) was inactive.

`CO/N=C(/C1=NOCCO1)c1ccccc1Oc1ncnc(Oc2ccccc2Cl)c1F`: the half-maximal activity concentration (AC50) in test [1] was 24 µM (active); in test [2], 28.4 µM (active); in [4], 18.4 µM (active); in test [5], 19.5 µM (active); in test [8] it was 21.9 µM (active). The compound was called inactive (in test [3]; in test [6]; in test [7]; with HGF (gene 3082)).

As for `Cc1nc(N(C)C)nc(OC(=O)N(C)C)c1C`, the compound was classed as inactive in test [1], in test [2], in test [3], in test [4], in test [5] and in test [6]. Further, the compound was called inactive in [7] and in test [8].

Take `CN/C(=N\[N+](=O)[O-])NCc1cnc(Cl)s1`: in test [1], the AC50 was 50 µM (active). Further, the outcome in test [2], in test [3], in [4], in test [5], in [6] and in [7] was inactive. The result in test [8] was inactive.

In the case of `C=CCOC(=O)C(C)(C)OC(=O)c1cc(-n2c(=O)cc(C(F)(F)F)n(C)c2=O)ccc1Cl`, the compound was called inactive in [1], in [2], in [3], in test [4], in test [5] and in [6]. Moreover, the result (in test [7]; in test [8]; with HGF (gene 3082)) was inactive.

Turning to `CCOc1nc(C(Cl)(Cl)Cl)ns1`, the call in [2], in test [4], in test [9], in test [7] and in test [8] was inactive. Also, the concentration at half-maximal activity (AC50) is 0.939 µM (active) in [3], 1.14 µM (active) in test [5] and 22.9 µM (active) in [6].

Take `COCC(=O)N(c1c(C)cccc1C)C(C)C(=O)OC` (stereo unspecified): the call in [1], in test [2], in [3], in test [5], in [6] and in test [7] was inactive. Besides, in test [8], the compound was called inactive.
